# SW480 rerep – induces DNA re-replication in SW480 colon adenocarcinoma cells; SW480 DNA re-replication, Hoechst DNA content imaging, 48 h; Potency, µM (titrated, usually from 46.1 µM), actives largely listed as activators; 340,000 tested, 1.8% active; AID 624297; further: nearly all actives have a fitted effect of over 55% in size
#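 Per well, 250 cells were exposed to pinned compound for 48 hr. Nuclear DNA was visualised with Hoechst (40 min, 37 C) and total object intensity recorded by fluorescence scanning.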
# IL1B secr inh – inflammasome signaling inhibition, IL-1 beta readout. 360,000 tested, 4.7% active. activity change, % at 57.5 µM. THP-1 LPS/ATP IL-1B secretion, AlphaLISA, 16 h; active compounds read low; in the data active means activity change below about -50%; inconclusive means mostly about -30% to -49%
#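 THP-1 cells pretreated 1 hr with compounds (up to 57.5 uM final), then stimulated with LPS (250 ng/mL final) plus ATP (1.25 mM final); secreted IL-1B measured by AlphaLISA after 16 hr, decreased signal indicating inhibition.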
# RORg inh – inhibitors of mouse ROR gamma transcriptional activity. P51450. Drosophila S2 Gal4-RORgamma UAS-luciferase reporter, 20 h. Potency, µM (top dose mostly 53.6 µM), actives largely listed as inhibitors. 310,000 tested, 5.4% active. AID 2551; further: nearly all actives have a fitted effect of over 60% in size
# Target sequence (P51450 whole entry, looked up, the tested form may be a part): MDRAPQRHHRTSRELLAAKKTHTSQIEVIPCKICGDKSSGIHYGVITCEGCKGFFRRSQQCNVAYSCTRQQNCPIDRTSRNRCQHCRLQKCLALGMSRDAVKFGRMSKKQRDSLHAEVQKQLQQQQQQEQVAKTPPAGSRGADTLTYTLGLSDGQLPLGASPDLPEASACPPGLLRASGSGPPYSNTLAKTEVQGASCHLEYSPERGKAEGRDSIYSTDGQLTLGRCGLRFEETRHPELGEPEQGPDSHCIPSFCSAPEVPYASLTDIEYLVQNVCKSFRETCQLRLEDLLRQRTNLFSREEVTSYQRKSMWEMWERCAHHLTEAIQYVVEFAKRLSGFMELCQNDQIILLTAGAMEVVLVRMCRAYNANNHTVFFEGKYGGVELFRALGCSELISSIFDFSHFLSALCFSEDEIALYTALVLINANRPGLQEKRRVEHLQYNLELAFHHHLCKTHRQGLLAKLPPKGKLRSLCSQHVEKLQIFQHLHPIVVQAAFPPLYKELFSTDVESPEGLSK
#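 Read-out: Photinus luciferase luminescence; inhibitors lower reporter signal. Insect Schneider cells with Gal4-ROR gamma fusion under metallothionein promoter, UAS reporter; 700 uM final copper sulfate induction, 20 hr, ambient temperature.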
# VP16 counter – counter-screen for ROR gamma inhibitors: Gal4-VP16 reporter | Drosophila S2 Gal4-VP16 UAS-luciferase, luminescence, 20 h | Potency, µM (doses to about 53.6 µM), most hits filed as inhibitors | 310,000 tested, 3.5% active | AID 2546;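 further: Gal4-VP16 expression switched on by copper sulfate through the metallothionein promoter; nearly all actives have a fitted effect of over 50% in size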
# MCF10A rerep – DNA re-replication induction in MCF 10a cells. MCF 10A DNA re-replication, Hoechst nuclear intensity, 48 h. Potency, µM (highest dose often 46.1 µM), hits mostly activators. 350,000 tested, 2.9% active; further: nearly all actives have a fitted effect of over 50% in size
# A number is an active result; 0 = inactive; ? = inconclusive; - = no result shown; [ ] = remark or other dose. Shown are actives, neighbours in structure and some others; about 11% of the full set was active somewhere. Unless noted, the call rests on the fitted dose curve; in most records, active means well fitted curve in the direction sought with a large enough effect; inconclusive means small, poorly fitted or top-dose-only effect, or another doubt; inactive means no such curve, though single readings can be large; an effect the other way counts as inactive or inconclusive.
SMILES,SW480 rerep,IL1B secr inh,RORg inh,VP16 counter,MCF10A rerep
Cc1c(C(=O)NN)[nH]c2ccc([N+](=O)[O-])cc12,0,0,11µM,?,0
CCNC(=O)c1c(NC(=O)C2COc3ccccc3O2)sc2c1CCCC2 (centres undefined),0,0,?,11µM,?
CC(=O)N/C(=C/c1ccccc1)c1ccccc1,?,0,-,-,0
CS(=O)(=O)N1CCC(C(=O)Nc2ccccc2Sc2ccccc2)CC1,0,0,?,5.6µM,0
CCCC(=O)Nc1ccc2c(c1)nc(CN1CCN(C(=O)OCC)CC1)n2C,0,0,0,0,0
COc1ccc(C(=O)NNC(=O)c2ccccn2)cc1,0,0,7.1µM,5.6µM,0
CN1CCN(c2nc(-c3ccccc3)c3cc(Cl)ccc3n2)CC1,7.9µM,0,0,0,4µM
COc1cc(NC(=O)C(C)N2CCN(C(=O)C3CC3)CC2)cc(OC)c1 (centres undefined),0,0,-,-,0
CCCOc1ccc(Oc2ccc(S(=O)(=O)N3CCN(C)CC3)cn2)cc1,0,0,-,-,?
O=C(CCc1nnc2n(Cc3ccc(Cl)cc3)c(=O)c3ccccc3n12)NCCCN1CCOCC1,0,0,0,0,0
O=C(c1ccccc1)C1CCN(C(=O)c2c(F)cccc2F)CC1,0,?,0,0,0
O=C(Nc1ccncc1)Nc1ccc(Br)cc1Cl,0,-94,0,0,0
CCOC(=O)C1=C(C)N(C[C@@H]2CC[C@@H](Cc3ccc(-c4ccccc4)cc3)O2)C(=O)NC1c1ccc(Cl)cc1 (some centres undefined),0,-52,-,-,?
COc1cc(C(c2c(C)[nH][nH]c2=O)c2c(C)[nH][nH]c2=O)ccc1OCc1ccc([N+](=O)[O-])cc1,?,0,6.3µM,?,21µM
Cn1c(N2CCOCC2)c(/C=N/OC(=O)c2ccc(F)cc2)c2ccccc21,?,0,0.631µM,2.24µM,0
CCc1ccc(NC(=S)N2CCCCCCC2)cc1,0,0,5.62µM,?,0
CCOc1cc(CNc2ccccc2)cc(Br)c1OCc1ccccc1F,0,0,0,0,?
CN(C)c1cc(-c2ccc(Br)cc2)oc(=O)c1Cl,0,-51,0,0,0
CC[n+]1c(C)sc2cc(OC)ccc21,0,-67,0,0,0
Cc1cccc(NC(=O)COC(=O)CN2C(=O)C3CCCCC3C2=O)c1C (centres undefined),-,0,-,-,-
COc1ccc(C(=O)N2CCOC2CNC(=O)C(=O)NCc2ccccn2)cc1 (centres undefined),-,0,-,-,-
CS(=O)(=O)N1CCC[C@@]2(CCN(Cc3ccc(C#N)cc3)C2)C1,-,-,0,0,-
CCNCc1cc(Cl)c(OCc2ccccc2)c(OCC)c1,0,-93.4,0,0,0
COc1cc(NCCCNC(C)C)c2nccc(C)c2c1,?,0,-,-,?
CC1Cc2ccccc2N1C(=O)CO/N=C/c1ccccc1OC(F)F (centres undefined),16.4µM,0,0,0,0
SMILES,SW480 rerep,IL1B secr inh,RORg inh,VP16 counter,MCF10A rerep
CCN(CC)CCn1c(NC(=O)c2ccc(Cl)cc2)nc2ccccc21,0,0,2µM,2.5µM,?
c1ccc2c(N3CCCCC3)nc(N3CCCCC3)nc2c1,0,0,?,0,0
CCCCNc1c(-c2ccc(OC)c(Sc3ccc(OC)cc3)c2)nc2cnccn12,?,0,-,-,?
COc1ccc(-c2ccoc2)cc1[C@H]1[C@H]2C=CC[C@@H](C)[C@@H]2C(=O)N1Cc1ccccc1,0,-65.7,0,0,18.4µM
CCOC(=O)/C(C#N)=C/c1c(N2CCN(Cc3ccc4c(c3)OCO4)CC2)nc2c(C)cccn2c1=O,0,0,0,0,0
COc1ccc(-c2nc(NC(=O)c3cc(C(C)(C)C)nn3C)sc2C)cc1,16µM,0,?,0,15µM
O=c1c2sc(-c3ccccc3)cc2nc2n1CCC2,0,?,2.51µM,?,0
c1ccc(CCn2nnnc2C(c2cccnc2)N2CCN(c3nc4ccccc4s3)CC2)cc1 (centres undefined),0,-64,0,?,0
COc1ccc(C=NNC(=O)NN=Cc2ccc(OC)c(OC)c2)cc1OC,0,?,-,-,0

# Assay outcomes: PubChem BioAssay, National Center for Advancing Translational Sciences (NCATS)
